# Compound activity deposited in PubChem BioAssay by National Center for Advancing Translational Sciences (NCATS).
# Rows were chosen to be rich in hits. Some 17% of all compounds tested hit in one or more screens of this group.
# TDP1 cell noCPT – qHTS for Inhibitors of human tyrosyl-DNA phosphodiesterase 1 (TDP1): qHTS in cells in absence of CPT. DT40 Tdp1-/- hTDP1 cells, no CPT, ATP luminescence, 48 h. Potency, µM (highest dose often 46.2 µM), inactives show top-dose activity change, negative = growth inhibition, hits mostly inhibitors. actives 15% (n = 420,000); note: % is set by controls: 0 for no effect and ±100 for the full control effect; nearly all actives have a fitted effect of over 55% in size
#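 A cellular qHTS used chicken DT40 cells lacking endogenous Tdp1 but carrying stably transfected human TDP1. Compounds were applied without camptothecin, and cell growth kinetics were judged by ATP-dependent luminescence after ≥48 hr.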
# TGFb SMAD3 inh – qHTS for Inhibitors of TGF-b. Potency, µM (doses to about 46.1 µM), without a hit: at the top dose activity, negative = inhibition, usual class: inhibitors. actives 1.2% (n = 410,000). AID 588855, 2011. HepG2 CAGA-GFP TGF-b/SMAD3 reporter, GFP fluorescence, 18 h; TGF-beta stimulated, 500 pg/mL final; note: % is set by controls: 0 for no effect and ±100 for the full control effect; nearly all actives have a fitted effect of over 65% in size
#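 Cell-based qHTS in HEPG2 carrying a CAGA-GFP Smad reporter; compounds added before 500 pg/mL final TGF-beta, 18 h incubation at 37 degrees C, GFP fluorescence quantified per cell by imaging cytometry.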
# HepG2 tox – qHTS for Inhibitors of TGF-b: Cytotox Counterscreen; Potency, µM (highest dose often 46.1 µM), inactives show at the highest dose activity change, negative = cytotoxicity, actives largely listed as cytotoxic; actives 0.76% (n = 410,000); HepG2 CAGA-GFP viability, ATP luminescence, 18 h; AID 588856, 2011
#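 CellTiter-Glo luminescence gave cytotoxicity after 18 hours at 37 degrees C. The cells were HepG2 CAGA-GFP in 1% FBS DMEM, stimulated with 500 pg/mL TGF-beta after compound addition. %Activity was normalised to no-cell wells (complete cell-killing) and DMSO (no toxicity), and curves were fitted and classified.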
# ATXN2 expr inh – Primary qHTS for Inhibitors of ATXN expression | HEK-293 ATXN2-luciferase reporter, luminescence, 24 h | Potency, µM (highest dose often 57 µM), without a hit: at the highest dose activity change, negative = inhibition, usual class: inhibitors | actives 0.72% (n = 360,000); note: % is set by controls: 0 for no effect and ±100 for the full control effect; nearly all actives have a fitted effect of over 55% in size
#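 ATXN2-luciferase reporter cells (luciferase flanked by upstream and downstream ATXN2 gene portions) were treated 24 h at 37 °C with compounds at up to 57 uM. SteadyGlo luminescence gave expression; GF-AFC fluorescence gave viability.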
# ATXN viability – Viability Counterscreen for Primary qHTS for Inhibitors of ATXN expression | S2 cells (HEK-293 line with an ATXN2-luciferase reporter) viability, CellTiter-Fluor protease fluorescence, 24 h | Potency, µM (top dose mostly 56.7 µM), usual class: cytotoxic | actives 0.49% (n = 400,000) | AID 651635, 2014; note: nearly all actives have a fitted effect of over 40% in size
# TDP1 cell CPT – qHTS for Inhibitors of human tyrosyl-DNA phosphodiesterase 1 (TDP1): qHTS in cells in presence of CPT; chicken DT40 Tdp1-/-;hTDP1 cells + 20 nM CPT, ATP luminescence, 48 h; Potency, µM (top dose mostly 46.2 µM), for inactives: at the top dose activity change, negative = growth inhibition, usual class: inhibitors; actives 12% (n = 420,000); AID 686979, 2013; note: % is set by controls: 0 for no effect and ±100 for the full control effect; nearly all actives have a fitted effect of over 55% in size
#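 Chicken DT40 Tdp1-/- cells complemented with human TDP1, 400 cells/well, exposed to compounds plus 20 nM camptothecin for at least 48 h at 37 C; viability read as ATP content by CellTiter-Glo luminescence.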
# * hit, by the source's call; i = inactive; ? = inconclusive; · = not tested or not shown; [ ] = remark or other dose. Calls come from the whole dose curve; as a rule, active = well fitted curve in the direction sought with a large enough effect; inconclusive = small, poorly fitted or top-dose-only effect, or another doubt; inactive = no such curve, though single readings can be large; an effect the other way counts as inactive or inconclusive. Potency is the fitted concentration of half-maximal effect.
SMILES,TDP1 cell noCPT,TGFb SMAD3 inh,HepG2 tox,ATXN2 expr inh,ATXN viability,TDP1 cell CPT
Cc1cc(NC(=O)C(C)SCC(=O)Nc2ccccc2C(C)(C)C)no1 (stereo not given),14.6µM*,?,4.3%,2.0%,i,?
Cc1cc(C)n(CCC(=O)N2CCc3ccccc32)n1,-27.4%,-1.1%,4.3%,·,i,-4.7%
Cc1ccc(C(=O)NCC(=O)Nc2ccncc2)cc1,-13.4%,-14.4%,1.5%,-7.6%,i,?
O=C1/C(=C/c2ccco2)SC(=S)N1CCC(=O)N1CCCCC1CCO (stereo not given),20.6µM*,?,-30.1%,·,·,-78.5%
COc1ccc(CCNC(=O)c2ccc([N+](=O)[O-])cc2)cc1,?,1.4%,-11.6%,2.9%,i,23.1µM*
COc1cc(OC)cc(C(=O)Nn2cc(C(=O)Nc3c(F)cccc3F)c3ccccc3c2=O)c1,?,1.9%,-2.1%,-13.5%,i,?
COc1ccccc1CN1C2CCCC1CC(NC(=O)/C=C/c1ccccc1)C2 (stereo not given),?,-24.3%,-21.9%,-0.7%,i,?
COc1cccc(-c2cc(C(=O)Nc3ccc(F)cc3)[nH]n2)c1,16.4µM*,0.8%,-41.8%,76.6%,i,?
CC(=O)c1nnn(-c2nc(N)nc(N(c3ccccc3)c3ccccc3)n2)c1C,14.6µM*,-1.3%,1.9%,-5.0%,i,29.1µM*
CCN(CC)C(=O)Cn1cc(C(=O)C(=O)NCCCN2CCOCC2)c2ccccc21,-17.9%,-18.8%,-15.7%,1.0%,i,-3.6%
CCCNC(=O)C1(C)CCN(Cc2ccc(C)c3ccccc23)C1 (stereo not given),23.1µM*,-24.6%,-30.1%,-33.7%,i,?
CC(C)NC(=O)NNC(=O)c1cc(COc2cc(Cl)cc(Cl)c2)on1,-6.6%,-11.2%,-6.3%,37.4%,i,0.7%
O=C(C1=C[C@H](c2ccc3c(c2)OCO3)C[C@H](OCCCCO)O1)N1CCN(Cc2ccc3c(c2)OCO3)CC1,18.4µM*,-12.1%,-5.5%,-6.8%,i,?
O=C(Cc1cccc(NC(=O)C2CCN(C(=O)CCc3ccccc3)CC2)c1)Nc1cccc(C(=O)N2CCCCC2)c1,18.4µM*,?,-24.6%,-20.7%,i,?
C/C(=N\Nc1ccc([N+](=O)[O-])cc1)c1ccc(N2CCOCC2)cc1,-4.9%,8.8%,3.3%,6.8%,i,5.7%
CCOc1ccc(NC(=O)c2cc3ccccc3cc2O)cc1,?,-6.3%,-2.3%,·,·,?
COc1cccc(/C=C/C(=O)c2ccc(NS(=O)(=O)c3ccc(C)cc3)cc2)c1,20.6µM*,?,-80.0%,?,i,18.4µM*
OC(c1cc(F)cc(Cl)c1)c1ncc(-c2ccccc2C(F)(F)F)[nH]1 (stereo not given),?,?,-43.6%,-25.5%,i,?
Cc1ccc(C2C3=C(CC(C)(C)CC3=O)NC3=C2C(=O)c2ccccc23)cc1 (stereo not given),18.4µM*,-4.7%,3.2%,-21.2%,?,20.6µM*
Cc1nonc1OCCN1CCN(c2ccc([N+](=O)[O-])cc2)CC1,?,-11.6%,-25.0%,-17.0%,i,?
O=C(COc1ccc(Cl)cc1)NCC(c1ccco1)S(=O)(=O)c1ccccc1 (stereo not given),20.6µM*,?,-0.9%,·,·,?
CCc1ccc(/C=N/NC(=O)c2cc(C3CC3)nc3ccccc23)s1,2.31µM*,-6.6%,-22.8%,-20.1%,?,4.61µM*
Cc1cc(C)cc(N(CC(=O)N2CCN(Cc3ccccc3)CC2)S(=O)(=O)c2c(C)noc2C)c1,?,8.5%,10.9%,-10.6%,i,?
CCOC(=O)N1CCN(C(=O)CSCC(=O)Nc2nc(-c3ccc(-c4ccccc4)cc3)cs2)CC1,3.26µM*,-25.4%,-26.0%,?,?,3.26µM*
CN(C)c1ccc(/C=C(/NC(=O)c2ccccc2Cl)C(=O)NCCN2CCOCC2)cc1,-6.2%,17.6%,2.4%,·,i,5.0%
SMILES,TDP1 cell noCPT,TGFb SMAD3 inh,HepG2 tox,ATXN2 expr inh,ATXN viability,TDP1 cell CPT
CCOC(=O)c1cc(-c2ccccc2)sc1NC(=S)Nc1cc(C)ccn1,10.3µM*,-39.1%,-0.8%,-7.4%,i,?
COc1ccc(CNC(=O)[C@H](CCSC)NC(=O)N2CCn3c2nc2ccccc23)cc1,2.2%,-16.2%,-7.4%,5.9%,i,?
CCOC(=O)C1=CC[C@@H](c2ccccc2)N(S(=O)(=O)c2ccc(C)cc2)[C@H]1c1ccccc1C,9.2µM*,-22.1%,-27.4%,-10.0%,i,13µM*
CCCCC(c1nnnn1CC1CCCO1)N1CCN(c2cccc(C)c2C)CC1 (stereo not given),16.4µM*,3.5%,43.8%,-5.5%,i,?
Nc1ccc2nc(-c3cccc(-c4nc5ccc(N)cc5[nH]4)c3)[nH]c2c1,?,-6.3%,3.6%,7.6%,i,5.0%
OC(Br)C(O)C(O)N1CCCc2ccccc21 (stereo not given),-7.3%,-22.3%,-9.6%,·,·,-2.3%
COc1ccc(CNC(=O)Nc2ccc3c(c2)c(=O)n(C)n3Cc2cccc(C(F)(F)F)c2)cc1,23.1µM*,-27.1%,-3.2%,-16.6%,i,?
COCC(C)n1c(C)cc(C(=O)CN2C(=O)NC3(CCCCC3C)C2=O)c1C (stereo not given),20.6µM*,12.0%,18.5%,11.6%,i,?
COc1ccc(Cc2nc3ccc(C(=O)N(C)CCn4ccnc4)cc3o2)cc1OC,-14.2%,5.1%,13.2%,26.2%,i,-9.1%
CCCCCOC(=O)Nc1nc(=O)n([C@@H]2O[C@H](C)[C@@H](O)[C@H]2O)cc1F,?,·,·,3.7%,i,-9.9%
CSCCC(C(=O)Nc1c(C)cccc1C)N1CCN(c2ccc(F)cc2)CC1 (stereo not given),20.6µM*,?,-66.7%,-9.3%,i,?
C=CC(C)(C)c1c2c(c(O)c3c(=O)c4ccc(O)c(O)c4oc13)C=CC(C)(C)O2,-22.9%[9.04 µM],·,·,·,·,3.4%[9.04 µM]
COc1ccc(N2CCN(S(=O)(=O)CCNC(=O)c3ccc(OC(C)C)cc3)CC2)cc1,-18.2%,-0.8%,-3.1%,·,·,-1.8%
COc1cc(/C=C(\C#N)C(=O)NCc2ccccc2)ccc1OCc1ccc(C(=O)O)cc1,?,6.4%,-33.3%,0.7%,i,?
